The text below walks through data of PubChem BioAssay (EPA / NIEHS).

Several values for one entry are separate records, joined by “and”; a condition that tells them apart may be missing. Equal values may be shown once. A structure can be active in one record and inactive in another. Activity calls are given as the source filed them. How the source made its calls: active means hit-call score of the fitted dose curve at least 0.9, where 1 is the maximum; inactive means score below 0.9.

Read-out in one assay: Low-density lipoprotein receptor (LDLR), LDLR (gene 3949)
Briefly: BSK_CASM3C_LDLR: BioMAP Diversity Plus: CASM3C Assay for Low-density lipoprotein receptor (LDLR) Biomarker Activity (AID 2283045).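 Further: LDLR protein level on the cell surface quantified by ELISA.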 The conditions noted are these: primary human coronary artery smooth muscle cells; actives raise or lower the signal.
As for `C=C(C)C(=O)OCC(F)(F)C(F)(F)C(F)(F)C(F)(F)C(F)(F)C(F)(F)C(F)(F)F`, the result was inactive.
With `Nc1ccc([N+](=O)[O-])cc1O`, the outcome was inactive.
The same measure, in the same setting: under `FC(F)(F)C(F)(F)C(F)(F)C(F)(F)C(F)(F)C(F)(F)CCS` stands “inactive”; under `O=S(=O)(OCC(F)F)C(F)(F)F`, “inactive”; under `Cc1ccc(S(=O)(=O)OCC(F)(F)C(F)(F)C(F)(F)C(F)(F)C(F)(F)C(F)F)cc1`, “inactive”.
Take `N=C(N)C(F)(F)C(F)(F)C(F)(F)C(F)(F)C(F)(F)C(F)(F)C(F)(F)F`: the AC50 (as a rule, the midpoint of the concentration-response curve, whichever way the signal moves) is 27.1 µM (active) and the result was inactive.
Regarding `CCCCOCCOCCOC(=O)CCCCC(=O)OCCOCCOCCCC`, the result was inactive.
`OCCCC(F)(F)C(F)(F)C(F)(F)C(F)(F)C(F)(F)C(F)(F)C(F)(F)F`: the AC50 is 43.7 µM (active) and 45.9 µM (active).
As to `FC(F)(F)C(F)(F)C(F)(F)C(F)(F)CCI`, the result was inactive.
In the case of `FC(F)(F)C(F)(F)C(F)(F)C(F)(F)C(F)(F)C(F)(F)C(F)(F)C(F)(F)F`, the outcome was inactive.
Still for that read-out and setting: in the case of `FC(F)(Br)C(F)(F)C(F)(F)C(F)(F)C(F)(F)C(F)(F)Br` it was “inactive”; in that of `FC1CC(F)(F)C(F)(F)C1(F)F` (stereo unspecified), “inactive”.
Take `FC(F)(I)C(F)(F)C(F)(F)C(F)(F)I`: the half-maximal activity concentration (AC50) is 23.6 µM (active) and 43.5 µM (active); the result was inactive.
For `OCC(F)(F)C(F)(F)C(F)(F)C(F)F`, the half-maximal activity concentration (AC50) is 0.292 µM (active) and the result was inactive.
Take `C=CC(=O)OCC(F)(F)C(F)(F)C(F)(F)C(F)(F)COC(=O)C=C`: the AC50 is 12.2 µM (active) and the result was inactive.
`C=C(C)C(=O)OCC(F)(F)C(F)(F)C(F)(F)F`: the outcome was inactive.
As to `CCCCCCOC(=O)c1ccccc1O`, the outcome was inactive.
Still for that read-out and setting: under `FC(F)(F)C(F)(F)CNCC(F)(F)C(F)(F)F` stands “inactive”.
On to `O=C(O)C(F)(F)C(F)(F)C(F)(F)C(F)(F)C(F)(F)C(F)(F)C(F)(F)C(F)(F)C(F)(F)C(F)F`, for which the outcome was inactive.
Same read-out and setting: in the case of `C=CC(F)(F)C(F)(F)C(F)(F)C(F)(F)C(F)(F)C(F)(F)C(F)(F)C(F)(F)C=C` it was “inactive”; in that of `O=C(Cl)C(F)(F)C(F)(F)C(F)(F)C(F)(F)C(F)(F)C(F)(F)C(F)(F)C(F)(F)F`, “inactive”.
On to `O=C(O)C(F)(F)C(F)(F)C(F)(F)C(F)(F)C(F)(F)C(F)(F)C(F)(F)C(F)(F)Cl`, for which the result was inactive.
Still for that read-out and setting: in the case of `O=P(O)(O)OCCC(F)(F)C(F)(F)C(F)(F)C(F)(F)C(F)(F)C(F)(F)F` it was “inactive”; in that of `C#C[C@]1(O)CC[C@H]2[C@@H]3CCc4cc(OC)ccc4[C@H]3CC[C@@]21C`, “inactive”; in that of `CCCCC(CC)COP(=O)(O)OCC(CC)CCCC` (stereo unspecified), “inactive”.
In the case of `O=C(O)C(F)(F)C(F)(F)C(F)(F)C(F)(F)C(F)(F)C(F)(F)C(F)(F)C(F)(F)C(F)(F)C(F)(F)C(F)(F)C(F)(F)F`, the outcome was inactive.
The same measure, in the same setting: under `C=C(C)C(=O)OCCC(F)(F)C(F)(F)C(F)(F)C(F)(F)C(F)(C(F)(F)F)C(F)(F)F` stands “inactive”; under `O=C(O)C(F)(F)C(F)(F)C(F)(F)C(F)(F)C(F)(F)C(F)(F)C(F)(F)C(F)(F)C(F)(F)C(F)(F)C(F)(F)C(F)(F)C(F)(F)F`, “inactive”.
On the same count and under the same terms, under `O=C(O)C(F)(OC(F)(F)C(F)(OC(F)(F)C(F)(F)C(F)(F)F)C(F)(F)F)C(F)(F)F` (stereo unspecified) stands “inactive”.
On to `CC(C)(C)C(=O)CC(=O)C(F)(F)C(F)(F)C(F)(F)F`, for which the result was inactive.
The same measure, in the same setting: under `CCCCCCCCC(F)(F)C(F)(F)C(F)(F)C(F)(F)C(F)(F)C(F)(F)F` stands “inactive”.
As for `CCCCCCCCCCCCCCCC[N+](C)(C)Cc1ccccc1`, the AC50 is 9.64 µM (active).
As to `C=CC/C=C/C/C=C/C/C=C/C`, the result was inactive.
On the same count and under the same terms, in the case of `O=C(O)C(F)(OC(F)(F)C(F)(OC(F)(F)C(F)(OC(F)(F)C(F)(F)C(F)(F)F)C(F)(F)F)C(F)(F)F)C(F)(F)F` (stereo unspecified) it was “inactive”; in that of `CS(C)(=O)=O`, “inactive”.

Read-out in the next assay: Monocyte Chemoattractant Protein-1 (MCP1), CCL2 (gene 6347)
In words: BSK_CASM3C_MCP1: BioMAP Diversity Plus: CASM3C Assay for Monocyte Chemoattractant Protein-1 (MCP1) Biomarker Activity (AID 2283046).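 Further: MCP-1 level quantified by ELISA 24 h after dosing.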 The conditions noted are these: primary human coronary artery smooth muscle cells; actives raise or lower the signal.
For `C=C(C)C(=O)OCC(F)(F)C(F)(F)C(F)(F)C(F)(F)C(F)(F)C(F)(F)C(F)(F)F`, the result was inactive.
Still for that read-out and setting: in the case of `Nc1ccc([N+](=O)[O-])cc1O` it was “inactive”; in that of `FC(F)(F)C(F)(F)C(F)(F)C(F)(F)C(F)(F)C(F)(F)CCS`, “inactive”.
On the same count and under the same terms, in the case of `O=S(=O)(OCC(F)F)C(F)(F)F` it was “inactive”; in that of `Cc1ccc(S(=O)(=O)OCC(F)(F)C(F)(F)C(F)(F)C(F)(F)C(F)(F)C(F)F)cc1`, “inactive”.
Consider `N=C(N)C(F)(F)C(F)(F)C(F)(F)C(F)(F)C(F)(F)C(F)(F)C(F)(F)F`, for which the outcome was inactive.
For `CCCCOCCOCCOC(=O)CCCCC(=O)OCCOCCOCCCC`, the outcome was inactive.
In the case of `OCCCC(F)(F)C(F)(F)C(F)(F)C(F)(F)C(F)(F)C(F)(F)C(F)(F)F`, the AC50 was 38.3 µM (active) and 28.9 µM (active).
Take `FC(F)(F)C(F)(F)C(F)(F)C(F)(F)CCI`: the result was inactive.
Same read-out and setting: in the case of `FC(F)(F)C(F)(F)C(F)(F)C(F)(F)C(F)(F)C(F)(F)C(F)(F)C(F)(F)F` it was “inactive”.
The same measure, in the same setting: in the case of `FC(F)(Br)C(F)(F)C(F)(F)C(F)(F)C(F)(F)C(F)(F)Br` it was “inactive”; in that of `FC1CC(F)(F)C(F)(F)C1(F)F` (stereo unspecified), “inactive”.
Regarding `FC(F)(I)C(F)(F)C(F)(F)C(F)(F)I`, the AC50 was 44.4 µM (active) and 46 µM (active) and 46.1 µM (active).
As for `OCC(F)(F)C(F)(F)C(F)(F)C(F)F`, the result was inactive.
As to `C=CC(=O)OCC(F)(F)C(F)(F)C(F)(F)C(F)(F)COC(=O)C=C`, the AC50 was 45.8 µM (active) and 44 µM (active).
Take `C=C(C)C(=O)OCC(F)(F)C(F)(F)C(F)(F)F`: the result was inactive.
Same read-out and setting: in the case of `CCCCCCOC(=O)c1ccccc1O` it was “inactive”; in that of `FC(F)(F)C(F)(F)CNCC(F)(F)C(F)(F)F`, “inactive”.
Still for that read-out and setting: in the case of `O=C(O)C(F)(F)C(F)(F)C(F)(F)C(F)(F)C(F)(F)C(F)(F)C(F)(F)C(F)(F)C(F)(F)C(F)F` it was “inactive”.
Still for that read-out and setting: in the case of `C=CC(F)(F)C(F)(F)C(F)(F)C(F)(F)C(F)(F)C(F)(F)C(F)(F)C(F)(F)C=C` it was “inactive”; in that of `O=C(Cl)C(F)(F)C(F)(F)C(F)(F)C(F)(F)C(F)(F)C(F)(F)C(F)(F)C(F)(F)F`, “inactive”; in that of `O=C(O)C(F)(F)C(F)(F)C(F)(F)C(F)(F)C(F)(F)C(F)(F)C(F)(F)C(F)(F)Cl`, “inactive”.
In the case of `O=P(O)(O)OCCC(F)(F)C(F)(F)C(F)(F)C(F)(F)C(F)(F)C(F)(F)F`, the half-maximal activity concentration (AC50) was 258 nM (active) and the outcome was inactive.
With `C#C[C@]1(O)CC[C@H]2[C@@H]3CCc4cc(OC)ccc4[C@H]3CC[C@@]21C`, the result was inactive.
On the same count and under the same terms, in the case of `CCCCC(CC)COP(=O)(O)OCC(CC)CCCC` (stereo unspecified) it was “inactive”.
Same read-out and setting: in the case of `O=C(O)C(F)(F)C(F)(F)C(F)(F)C(F)(F)C(F)(F)C(F)(F)C(F)(F)C(F)(F)C(F)(F)C(F)(F)C(F)(F)C(F)(F)F` it was “inactive”.
Same read-out and setting: in the case of `C=C(C)C(=O)OCCC(F)(F)C(F)(F)C(F)(F)C(F)(F)C(F)(C(F)(F)F)C(F)(F)F` it was “inactive”.
Regarding `O=C(O)C(F)(F)C(F)(F)C(F)(F)C(F)(F)C(F)(F)C(F)(F)C(F)(F)C(F)(F)C(F)(F)C(F)(F)C(F)(F)C(F)(F)C(F)(F)F`, the AC50 is 33.9 nM (active) and the result was inactive.
Consider `O=C(O)C(F)(OC(F)(F)C(F)(OC(F)(F)C(F)(F)C(F)(F)F)C(F)(F)F)C(F)(F)F` (stereo unspecified), for which the outcome was inactive.
Still for that read-out and setting: under `CC(C)(C)C(=O)CC(=O)C(F)(F)C(F)(F)C(F)(F)F` stands “inactive”.
With `CCCCCCCCC(F)(F)C(F)(F)C(F)(F)C(F)(F)C(F)(F)C(F)(F)F`, the outcome was inactive.
On to `CCCCCCCCCCCCCCCC[N+](C)(C)Cc1ccccc1`, for which the AC50 was 3500 nM (active).
As to `C=CC/C=C/C/C=C/C/C=C/C`, the result was inactive.
As for `O=C(O)C(F)(OC(F)(F)C(F)(OC(F)(F)C(F)(OC(F)(F)C(F)(F)C(F)(F)F)C(F)(F)F)C(F)(F)F)C(F)(F)F` (stereo unspecified), the outcome was inactive.
Same read-out and setting: in the case of `CS(C)(=O)=O` it was “inactive”.
